The list is not random: actives were taken first. Their share in the collection is about 21%.
Pf growth 96h = inhibits malaria parasite growth, 96 h; P. falciparum luciferase reporter growth, 96 h; Potency, µM (top dose mostly 28.7 µM), for inactives: top-dose activity change, negative = inhibition, usual class: inhibitors; actives 6.9% (n = 320,000); AID 504834; also: potency is read from the fitted curve at half-maximal effect; % is scaled to controls: 0 for no effect and ±100 for the full control effect
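Luminescence readout: decreased luciferase signal marks inhibited growth of reporter-expressing P. falciparum in infected red cells (2% hematocrit, 0.05% parasitemia final), exposed to compound two generations (96 h, 37 C, 5% CO2).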
SARS PLpro yeast-1 = blocks SARS-CoV papain-like protease in a yeast assay; actives 0.19% (n = 330,000); Potency, µM (series often up to 32.9 µM), for the others: at the top dose activity, positive = growth rescue, actives largely listed as activators; AID 485353; S. cerevisiae expressing SARS-CoV PLpro, growth rescue; calls by dose curve; also: potency is read from the fitted curve at half-maximal effect; 0% is about no effect; nearly all actives have a fitted effect of over 55% in size
Cycloheximide cs = affects cycloheximide protein synthesis inhibition readout, counter-screen; cell reporter, cycloheximide protein synthesis inhibition counterscreen; max response, %; actives 12% (n = 300,000); in the data active = max response mostly above about 13%, no sharp cut-off; inactive = mostly below about 14%; also: read at 38.3 µM for the half of the compounds with a filed dose; 0% is about no effect
NS1 function inh = influenza NS1 inhibition; actives 0.4% (n = 270,000); Potency, µM (titrated, usually from 46.1 µM), for the others: at the top dose activity, positive = more growth; AID 2326; calls by dose curve; also: potency is read from the fitted curve at half-maximal effect; actives are rising curves; nearly all actives have a fitted effect of over 50% in size
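A cell-based growth assay was used: compounds that relieve NS1-induced slow growth of budding yeast raise OD600. Assay medium was yeast nitrogen base with ammonium sulphate and -URA supplement, pH 6.0, with 2% galactose.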
Pf growth 48h = inhibits P. falciparum growth in the first generation, 48 h; P. falciparum luciferase growth in erythrocytes, 48 h; Potency, µM (series often up to 28.7 µM), without a hit: at the top dose activity change, negative = inhibition, most hits filed as inhibitors; actives 5.9% (n = 310,000); also: potency is read from the fitted curve at half-maximal effect; % is scaled to controls: 0 for no effect and ±100 for the full control effect
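Here the parasites carry a stable luciferase gene and grow inside erythrocytes in Albumax-based RPMI medium with compound for one erythrocytic cycle. Activity is scored as loss of luminescent signal.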
Shiga inhibitor = blocks Shiga toxin action in Vero cells | Vero cells, Shiga toxin protein synthesis inhibition reporter | inhibition, % at 38.7 µM | actives 9.2% (n = 290,000) | AID 2315; in the data active = inhibition mostly above about 28%, no sharp cut-off; inactive = mostly below about 43%; also: 0% is about no effect
SARS PLpro yeast-2 = Rescues yeast growth by inhibiting SARS-CoV PLpro | shares compounds with SARS PLpro yeast-1 | yeast expressing SARS-CoV PLpro, growth phenotype rescue | calls only | actives 19% (n = 1,000) | AID 652038; call rule not given here
* marks the source's active call; other numbers are inactive results; i = inactive; ? = inconclusive; · = no result given; + = active, no number; [ ] = another dose, or the depositor's remark. Unless noted, calls follow the shape of the dose curve; as a rule, active = well fitted inhibition curve with a large enough effect; inconclusive = small, poorly fitted or top-dose-only effect, or another doubt; inactive = no such curve, though single readings can be large or run the other way.

SMILES	Pf growth 96h	SARS PLpro yeast-1	Cycloheximide cs	NS1 function inh	Pf growth 48h	Shiga inhibitor	SARS PLpro yeast-2
NC(=O)c1ccsc1NC(=O)CCS(=O)(=O)c1ccc(Cl)cc1	?	0.8%	·	·	-17.5%	·	·
COc1cccc(-c2c(NC(=O)c3ccco3)oc3ccccc3c2=O)c1	40.2%	?	2.5	-16.0%	11.5%	20.6	i
On1nnc2cc(C(F)(F)F)ccc21	5.9%	2.1%	-2.8	5.5%	3.9%	4.1	·
Cc1nc(SCC(=O)c2ccc(F)c(F)c2)[nH]c(=O)c1Oc1ccc(Cl)cc1	?	-0.9%	-2.0	8.5%	?	-8.6	·
CCN(CC)c1ccc(S(=O)(=O)N2CCCCC2)cc1NC(=O)CN1C(=O)NC2(CCCC2)C1=O	?	-6.0%	·	·	?	·	·
O=C1OC(c2ccc(F)cc2)=N/C1=C\C=C/c1ccccc1	?	1.4%	-4.5	-0.9%	6.4%	-6.7	·
CCc1nnc(NC(=O)c2cnccn2)s1	·	?	16.5	-24.2%	62.1%	23.3	i
CC(C)COc1cccc(C(=O)N(C)CC(=O)Nc2cccc3ccccc23)c1	·	14.1µM*	·	·	·	·	i
O=c1nc2n(c3c4c(sc13)CCC4)CCC2	·	-16.3%	-3.8	-8.0%	35.2%	9.5	·
Cc1cc(C)c(NC(=O)CN(C2CCCCC2)C2CCCCC2)c(C)c1	·	-5.0%	-5.7	-1.3%	?	-25.8	·
COc1ccc(NC(=O)C2CCCN(c3cnccn3)C2)cc1 (stereo not drawn)	?	-2.4%	13.8	-8.3%	-16.5%	-3.4	·
Cc1onc(-c2ccccc2)c1C(=O)NC(=S)NNC(=O)c1ccc(O)cc1O	?	14.1µM*	-2.2	28.3%	0.0%	11.4	+
NS(=O)(=O)c1ccc(N=Nc2c(O)[nH]c(=S)[nH]c2=O)cc1	?	0.0%	-0.8	-3.1%	?	4.7	·
O=C(CSc1n[nH]c(=O)n1C1CC1)NCc1ccccc1Cl	21.7%	-0.5%	-3.5	6.8%	35.8%	-3.0	·
CC(CN1CCCC1)OC(=O)c1cccc(F)c1 (stereo not drawn)	?	-7.4%	-1.7	-10.1%	-17.2%	-10.2	·
CSc1nnc(COc2ccc(C)cc2)n1N	6.8%	?	18.0	8.0%	29.0%	13.9	i
CN(C(=O)CCCN1C(=O)c2ccccc2C1=O)C1CCCCC1	-21.7%	-3.8%	·	·	?	·	·
Cc1onc(-c2ccccc2)c1C(=O)NC(=S)NNC(=O)c1ccccc1O	?	4.47µM*	-3.3	-9.8%	?	3.7	i
COc1cccc(/C=N/NC(=O)C(C)n2nc(C)c([N+](=O)[O-])c2C)c1O (stereo not drawn)	?	11.2µM*	34.8*	10.0%	?	30.9	i
COc1ccc(-c2cn3nc(C)c(C)nc3n2)cc1OC	268.2%	1.0%	·	·	129.4%	·	·
CCOC(=O)c1c(C)[nH]c(C(=O)OCC(=O)c2c(N)n(C)c(=O)n(C)c2=O)c1C	32.7%	-0.4%	-1.1	7.0%	14.2%	-9.6	·
CCOC(=O)[C@H]1[C@H]2COc3cc(OC)ccc3[C@@H]2N2C(=O)CN(Cc3ccccc3)C(=O)[C@@]12C	?	3.4%	·	·	?	·	·
Cc1ccc(C(=O)Nc2cccnc2)cc1[N+](=O)[O-]	?	-3.0%	7.7	·	?	37.9	·
COC(=O)CCCn1c(C)cc(C(=O)CCl)c1C	?	11.2µM*	6.7	·	?	-9.3	+
CN(C)C(=O)C#Cc1ccccc1	0.0%	-0.1%	-3.6	-7.3%	-2.3%	1.7	·
SMILES	Pf growth 96h	SARS PLpro yeast-1	Cycloheximide cs	NS1 function inh	Pf growth 48h	Shiga inhibitor	SARS PLpro yeast-2
CCCCCN(C(=O)NC(=O)Nc1ccccc1C)S(=O)(=O)c1ccccc1	4.7%	?	6.5	-10.3%	43.0%	12.8	i
CC(=O)Oc1ccc(-c2cccc(C(=O)OCC(=O)Nc3ccccc3Oc3ccccc3)c2)cc1	?	?	-0.3	3.8%	?	-10.1	+
COc1ccc(NC(=O)C(=O)NNC(=O)c2cccs2)c(OC)c1	90.8%	?	-2.8	6.1%	13.2%	7.7	i
CCOC(=O)C1=C(COC(=O)c2ccc(C)c(S(=O)(=O)N3CCOCC3)c2)NC(=O)NC1C (stereo not drawn)	4.7%	0.8%	·	·	?	·	·
CN(C)CCNC(=S)Nc1cccc(Cl)c1	-9.9%	?	-1.5	25.7%	24.6%	47.4	i
C=CCn1c(SCC(=O)Nc2cc(C)ccc2OC)nnc1-c1ccco1	-23.8%	?	-8.8	-52.7%	-23.7%	-17.9	i
CC(C)(C)OC(=O)N1CCCC1C(=O)NC1COC2CC(n3ccc(=O)[nH]c3=O)OC12 (stereo not drawn)	·	·	-1.8	·	·	-6.7	·
CN(C)S(=O)(=O)c1ccc(/C(O)=C2/C(=O)C(=O)N(Cc3cccnc3)C2c2ccncc2)cc1 (stereo not drawn)	·	10µM*	0.7	-5.6%	93.1%	-1.7	i
CCOc1ccc(-c2c(C(=O)N/N=C/c3ccc(OC)cc3)nnn2-c2nonc2N)cc1	2.3%	20µM*	-0.9	9.8%	-5.2%	-3.0	i
CN(C(=O)COC(=O)c1ccc([N+](=O)[O-])cc1Cl)C1CCCCC1	28.4%	3.9%	7.9	·	14.0%	26.5	·
Cn1c2ccccc2c(=O)c2cc(NCCCN3CCOCC3)ccc21	·	3.0%	·	·	·	·	·
O=C(CNS(=O)(=O)c1ccc2ccccc2c1)OCc1csc(-c2ccccc2)n1	?	3.16µM*	19.7*	-16.9%	-5.5%	19.0	i
CC(=O)N1CCN(Cc2nc3cc(NC(=O)COc4ccccc4)ccc3n2C)CC1	72.4%	2.6%	-1.5	·	0.9%	-2.5	·
CN1CCOC(c2ccccc2)c2ccccc2C1 (stereo not drawn)	10.4µM*	5.01µM*	-2.3	-1.6%	28.7%	-12.8	i
COc1cc(OC)cc(-c2nc3ccccc3c(=O)n2OC(=O)c2ccccc2C)c1	-2.0%	?	6.3	-0.8%	19.2%	-10.9	+
CC(=O)N(CCc1ccccc1C)Cc1cc2cc3c(cc2[nH]c1=O)OCO3	2.1%	11.2µM*	-4.4	-3.1%	1.9%	-8.3	i

From PubChem
